From PubChem BioAssay AID1224852 (National Center for Advancing Translational Sciences (NCATS), 2016)
Results filed as inconclusive are left out. Calls of active or inactive are those of the source. The call rests on the fitted dose curve; in most records, active means well fitted curve in the direction sought with a large enough effect (not every such curve was filed as active); inconclusive means small, poorly fitted or top-dose-only effect, or effect the other way, or another doubt; inactive means no such curve, though single readings can be large or run the other way.

Experiment: Cell viability assay for measurement of the protective activity of small molecules against cell death caused by Zika virus infection in human neural progenitor cells (hNPCs)
Conditions: hNPC ZIKV-induced death protection, ATP luminescence, 72 h; series mostly up to 46.1 µM
Description: National Center for Advancing Translational Sciences [NCATS] Johns Hopkins University School of Medicine Florida State University Assay Overview: Zika virus infection causes cell death in certain cell types including human neural progenitor cells (hNPCs), astrocytes, and astrocytoma cell line (SNB-19). This cell viability assay measures the ATP content (level) in human neural progenitor cells (hNPCs) using a luminescence readout that is proportional to viable cell numbers. Decrease in the luminescence signal after Zika virus infection indicates the cell death caused by Zika virus. Small molecule inhibitors […] the decreased luminescence signal after Zika virus infection, indicating the protective effect of that small molecule on the cell death caused by Zika virus infection. This observed protective effect of small molecules against Zika virus induced cell death may result from inhibition of virus replication or cellular response to the virus infection.
Assay Protocol Summary: The medium for hNPCs consists of DMEM/F12, N2 supplement (ThermoFisher, Cat.# 17502048), NEAA (ThermoFisher, Cat. # 11140050), 2 ug/ml heparin, 2 uM cyclopamine, and B27 (ThermoFisher, Cat. # 17504044). The ATP content assay kit (PerkinElmer, Cat.# 6016731) was used to determine cell viability. The reagent was reconstituted and prepared as described by the manufacturer. Cells were seeded in 384- or 1536-well assay plates and cultured at 37 C with 5% CO2 for 16 to 20 hours. The typical cell seeding density in the 1536-well plate assay is 350 cells/well in 3 ul medium for hNPCs in the tissue cultured treated/PDL coated plates. Compounds were added to cells and incubated for one hour before addition of ZIKV solution to cells (2 FFU/cell). After incubation at 37 C with 5% CO2 for 72 hours, the reagent mixture of the ATP content assay kit was added to each well, followed by incubation at room temperature for 10 minutes. The luminescence intensity of the assay plates was measured using a ViewLux plate reader (PerkinElmer). […] The percentage inhibitions of the decreased cell viability by small molecule inhibitors were then calculated.

Structure (SMILES)	outcome
CC[n+]1c(-c2ccccc2)c2cc(N)ccc2c2ccc(N)cc21	inactive
S=C(SSC(=S)N1CCCCC1)N1CCCCC1	inactive
CC(C)[N+](C)(CCC(C(N)=O)(c1ccccc1)c1ccccc1)C(C)C	inactive
CC(O)CN1CCN(CC(=O)[O-])CCN(CC(=O)[O-])CCN(CC(=O)[O-])CC1.[Gd+3] (stereo not drawn)	inactive
CC(C)[C@H]1C(=O)N[C@H](CO)Cc2c[nH]c3cccc(c23)N1C	inactive
O=C1C=CC[C@@H]2[C@H]3CCCN4CCC[C@@H](CN12)[C@@H]34	inactive
Cc1ccc([N+](=O)[O-])[c]2c1[O][Hg]2	inactive
Oc1ccc([C@H]2CNCc3c2ccc(O)c3O)cc1O	inactive
CC(=C(CCOC(=O)C(C)C)SSC(CCOC(=O)C(C)C)=C(C)N(C=O)Cc1cnc(C)nc1N)N(C=O)Cc1cnc(C)nc1N	inactive
O=S(=O)(CC1CS1)c1ccc(Oc2ccccc2)cc1 (stereo not drawn)	inactive
CN1CC[C@@]2(C)c3cc(OC(=O)Nc4ccccc4)ccc3N(C)[C@@H]12	inactive
COP(=S)(OC)SCN1C(=O)c2ccccc2C1=O	inactive
COC1(CS(=O)c2ccccc2)CCN(CCc2c[nH]c3ccc(F)cc23)CC1 (stereo not drawn)	inactive
O=c1c2ccccc2[se]n1-c1ccccc1	inactive
O=C(Nc1ccc(Br)cc1)c1cc(Br)cc(Br)c1O	inactive
CN1CC(=O)N2C(Cc3c([nH]c4ccccc34)[C@H]2c2ccc3c(c2)OCO3)C1=O (stereo partly drawn)	inactive
COc1cccc2c1C(=O)c1c(O)c3c(c(O)c1C2=O)C[C@@](O)(C(=O)CO)CC3OC1CC(N2CCOC(OC)C2)C(O)C(C)O1 (stereo partly drawn)	inactive
CC(C)N[C@@H]1CCn2c(=O)[nH]c3cccc(c32)[C@@H]1O	inactive
